Source: PubChem (The Scripps Research Institute Molecular Screening Center)
Rows were chosen to be rich in hits. Some 2.6% of all compounds tested hit in one or more screens of this group.
PAD4 FP inh = PAD4 (human) enzyme inhibition; Q9UM07; recombinant PAD4, RCA probe fluorescence polarization; inhibition, % at 6.36 µM; actives 0.41% (n = 330,000);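 active means percent inhibition above a cutoff equal to the mean of all tested compounds plus 3 SD, cut at about 15% in these data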;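 further: 0% = PAD4 with RCA probe and DMSO and 100% = probe without PAD4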
PRMT1 FP inh = blocks human protein arginine methyltransferase 1; Q99873; recombinant PRMT1, activity-based probe fluorescence polarization; inhibition, % at 2.79 µM; actives 1.3% (n = 370,000); AID 652257;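 active means inhibition above about 21% made by adding two undisclosed values, limit read from the data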
Target sequence (Q99873 whole entry, looked up): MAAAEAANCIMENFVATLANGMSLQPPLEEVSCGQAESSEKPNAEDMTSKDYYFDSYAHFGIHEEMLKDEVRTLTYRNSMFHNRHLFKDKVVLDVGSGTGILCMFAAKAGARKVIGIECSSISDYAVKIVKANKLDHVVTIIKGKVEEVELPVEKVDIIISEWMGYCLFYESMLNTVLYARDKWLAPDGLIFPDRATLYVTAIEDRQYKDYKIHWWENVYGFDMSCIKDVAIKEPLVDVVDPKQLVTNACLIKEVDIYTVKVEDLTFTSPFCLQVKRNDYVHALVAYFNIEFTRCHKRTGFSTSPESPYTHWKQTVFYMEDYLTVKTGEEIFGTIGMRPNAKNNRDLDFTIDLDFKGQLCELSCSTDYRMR
Fam108B counter = Fam108B inhibition, counter-screen for RBBP9 inhibitors; recombinant Fam108B, FP-Rh probe fluorescence polarization; inhibition, % at 9.51 µM; actives 0.33% (n = 300,000);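 active means inhibition above the screen mean inhibition plus 3 SD, computed separately per campaign, cut at about 18% in these data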;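 further: inhibitors lower polarization as less probe binds the enzyme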
TCR CD3 inh = human TCR-CD3 binding inhibition. TAMRA-labeled TCR probe fluorescence, biochemical. inhibition, % at 9.4 µM. actives 0.37% (n = 360,000). AID 651800; in the data active means inhibition above about 19%;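 further: recombinant mutant TCR 2C K166C tagged with TAMRA read by polarization; 0% = receptor in buffer alone and 100% = receptor with positive control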
PME-1 primary = blocks human protein phosphatase methylesterase 1; recombinant PME-1, FP-Rh probe fluorescence polarization; inhibition, % at 5.9 µM; actives 0.53% (n = 320,000); AID 2130;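 active means inhibition above the campaign mean of all compounds plus 3 SD, cut at about 26% in these data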;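 further: competitive labeling of PME-1 active site by serine hydrolase directed probe; 0% = PME-1 with DMSO and 100% = wells lacking PME-1 enzyme; inhibitors block probe labeling so polarization falls and inhibition rises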
SIAE inh = blocks human sialic acid acetylesterase | SIAE FP-Rh probe binding, fluorescence polarization | actives 0.69% (n = 370,000) | inhibition, % at 9.66 µM | AID 1053197;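 active means inhibition above a cutoff: mean of compounds within the control limits plus 3 SD of those, cut at about 17% in these data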;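 further: 0% = plate median of compound wells and 100% = probe without SIAE protein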
An asterisk follows results filed as active; . = no result shown.

SMILES	PAD4 FP inh	PRMT1 FP inh	Fam108B counter	TCR CD3 inh	PME-1 primary	SIAE inh
O=C(CSC1CC(=O)N(c2ccc(C(=O)O)cc2)C1=O)Nc1ccc2ccccc2c1 (stereo not given)	3	19	-2	8	-8	7
O=C(CSC1=Nc2ccccc2C2CC=NN12)NCc1ccco1 (stereo not given)	0	3	.	8	.	2
COc1ccc(NC(=O)N(C)C[C@H]2Oc3ccc(NC(=O)Nc4c(C)noc4C)cc3C(=O)N([C@H](C)CO)C[C@H]2C)cc1	-4	1	.	4	.	17*
CC(=O)CC[C@H]1CC[C@]2(CCCN(C(=O)C3CCCC3)C2)O1	.	-1	.	.	.	-4
Oc1ccc2c(c1)C1CCCC1(N1CCOCC1)O2 (stereo not given)	3	27*	2	11	-1	9
CN1CC(=O)N2[C@@H](C[C@]3(c4c[nH]c5ccccc45)c4ccccc4N(S(=O)(=O)c4ccccc4)[C@H]23)C1=O	.	1	.	.	.	1
Cn1c(=N)n(CC(=O)c2ccc(Br)cc2)c2ccccc21	1	4	17	-7	32*	3
CS(=O)(=O)c1nc(-c2ccc(Br)cc2)cs1	.	1	.	.	.	5
NS(=O)(=O)c1ccc(NC(=S)NC2CCCCCC2)cc1	-3	24*	2	1	1	3
COC(=O)[C@]12C[C@H](CC(=O)NCCCCc3ccccc3)C(=O)N(Cc3cccc4ccccc34)C1=C[C@H](C(C)C)O[C@@H]2C1CC1	.	-5	.	.	.	-8
Clc1cccc(CNc2ccn3nc(-c4ccco4)cc3n2)c1	.	23*	.	-6	.	6
CCC(NC(=O)c1ccc2c(ccn2Cc2cccc(-c3ccccc3C(=O)O)c2)c1)c1ccccc1 (stereo not given)	.	12	.	.	.	-11
COc1ccc(CN(CCN(C)C)c2ccccn2)cc1	-5	0	0	-2	3	-2
COc1ccccc1C1Nc2cccc3cccc(c23)N1	-9	16	2	8	8	4
CCC[C@H]1[C@@H](OC(=O)NC2CCC2)CC[C@@]23CCCN2C(=O)CCC[C@@H]13	.	3	.	.	.	-9
C=CCCC(=O)N1CCC(C(=O)NC2CCCc3ccccc32)CC1 (stereo not given)	.	0	.	.	.	-2
Cn1nc([N+](=O)[O-])c(C(C#N)c2ccccn2)c(Cl)c1=O (stereo not given)	4	19	7	4	8	9
COC(=O)[C@]12C[C@H](CC(=O)NCCCCc3ccccc3)C(=O)N(Cc3ccco3)C1=C[C@H](C(C)C)O[C@@H]2C1CC1	.	1	.	.	.	3
O=C1C(Cl)=C(N2CCOCC2)C(=O)N1c1cccc(C(F)(F)F)c1	8	22*	3	-5	-11	-1
COc1ccc(NC(=O)c2cc(C)nc3ccccc23)c(OC)c1	-1	3	-4	-2	3	1
O=C(Nc1cccc(F)c1)OC1CC2CC1[C@H]1CCCCN1[C@H]2Cc1ccccc1 (stereo not given in full)	.	3	.	.	.	-4
Oc1cccc(/C=N/Nc2cc(N3CCCC3)nc(N3CCCC3)n2)c1	-10	10	8	-11	31*	4
O=C(CSc1ccccc1C(=O)O)Nc1ccc2c(c1)OCO2	-1	0	.	-1	-2	-3
CC(=O)Nc1ccc(SCc2c(C)noc2C)cc1	6	21*	-4	1	-3	4
CN1CCC(OC(=O)c2ccccc2)CC1	-1	1	26*	-4	9	-1
SMILES	PAD4 FP inh	PRMT1 FP inh	Fam108B counter	TCR CD3 inh	PME-1 primary	SIAE inh
Nc1cccc(N2C(=O)c3cccc4c(N)ccc(c34)C2=O)c1	7	113*	12	14	3	5
Cc1ccc(NC(=O)CC2SC(=NCC3CCCO3)NC2=O)cc1Cl (stereo not given)	1	3	4	-4	-2	-2
O=C(NCC(c1ccco1)N1CCc2ccccc21)c1cccc([N+](=O)[O-])c1 (stereo not given)	3	-4	3	3	4	4
COc1ccc(/C=N/NC(=O)c2nn(-c3ccc(Cl)cc3)c(=O)c3c(N)scc23)cc1	-9	24*	7	-1	11	11
Cc1ccccc1CN1CCCCC(NC(=O)C2CCCCC2)C1=O (stereo not given)	.	0	.	.	.	12
CC1(C)C(C(=O)O)N2C(=O)C(NC(=O)Cc3ccccc3)C2S1=O (stereo not given)	-4	23*	1	1	3	10
